Inconclusive results are not listed. Entries that show only a call come without a potency. Calls of active or inactive are those of the source. The call rests on the fitted dose curve; in most records, active means well fitted curve in the direction sought with a large enough effect; inconclusive means small, poorly fitted or top-dose-only effect, or another doubt; inactive means no such curve, though single readings can be large; an effect the other way counts as inactive or inconclusive.
Columns and labels:
[1] = molecular target: Cytochrome P450 3A7 (Homo sapiens) (UniProt P24462); assay: Cytochrome P450 family 3 subfamily A member 7 (CYP3A7) small molecule antagonists: luciferase biochemical qHTS assay (AID 1963596); further: nearly all actives have a fitted effect of over 40% in size
Chain of Cytochrome P450 3A7 (Homo sapiens) (P24462 whole entry, looked up): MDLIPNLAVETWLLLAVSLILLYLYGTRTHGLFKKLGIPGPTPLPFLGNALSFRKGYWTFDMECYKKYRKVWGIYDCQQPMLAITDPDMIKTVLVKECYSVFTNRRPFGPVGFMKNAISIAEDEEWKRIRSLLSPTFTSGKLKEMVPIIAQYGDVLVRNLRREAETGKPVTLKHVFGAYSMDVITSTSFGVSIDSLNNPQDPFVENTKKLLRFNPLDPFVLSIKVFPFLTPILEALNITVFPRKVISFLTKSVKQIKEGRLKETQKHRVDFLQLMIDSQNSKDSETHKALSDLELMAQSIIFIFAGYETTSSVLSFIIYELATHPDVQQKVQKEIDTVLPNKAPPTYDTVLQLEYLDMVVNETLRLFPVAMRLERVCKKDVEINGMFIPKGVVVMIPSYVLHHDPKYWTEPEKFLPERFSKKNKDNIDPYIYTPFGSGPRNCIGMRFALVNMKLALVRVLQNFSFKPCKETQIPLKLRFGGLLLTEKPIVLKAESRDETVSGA
Method in brief: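 Biochemical CYP3A7 activity measured with P450-Glo system: luciferin formed from proluciferin substrate in NADPH-driven reaction (1 h, room temperature) after 10 min compound preincubation. Signal in relative luminescence units.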

[2] = Viability qHTS for spleen associated tyrosine kinase inhibitor (SYKi) naive MV4-11 cells (AID 1963823); further: nearly all actives have a fitted effect of over 40% in size
Method in brief: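 Cells: MV4-11, SYK inhibitor naive, 500 per well. Treatment: library compounds, 72 hr, 37 C, 5% CO2. Read-out: CellTiter-Glo luminescence after 10 min RT.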

[3] = Viability qHTS for spleen associated tyrosine kinase inhibitor (SYKi) drug resistant MV4-11 cells (AID 1963824); further: nearly all actives have a fitted effect of over 35% in size
Method in brief: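 CellTiter-Glo luminescence, read 10 min after reagent addition, reports viability after a 72 hr compound exposure. Cells are an MV4-11 line made resistant to SYK inhibition, seeded at 500 per well onto compound-containing plates.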
Potency means the concentration at half of the fitted maximal effect.

| SMILES | Potency [1] | Potency [2] | Potency [3] |
| --- | --- | --- | --- |
| CN(C)C/C=C/C(=O)Nc1cccc(C(=O)Nc2ccc(Nc3nccc(-c4cccnc4)n3)cc2)c1 | inactive | 0.184 µM (active) | 0.461 µM (active) |
| COCCCNCC1COc2ccccc2O1 (stereo not given) | inactive | inactive | inactive |
| CCCCNC(=O)[C@@H]1Cc2ccccc2N1C(=O)[C@@H](N)CC | inactive | inactive | inactive |
| O=C(c1ccc(Cl)c([N+](=O)[O-])c1)N1CCN(c2ccccc2F)CC1 | inactive | 23.1 µM (active) | 18.4 µM (active) |
| COc1ccc(C(=O)NCc2cc(C(C)C)no2)cc1OC1CCN(C)CC1 | inactive | inactive | inactive |
| COc1cccc(NC[C@@H](O)Cn2c3ccc(Br)cc3c3cc(Br)ccc32)c1 | inactive | 18.4 µM (active) | 16.4 µM (active) |
| O=S(=O)(Cc1ccccc1)Nc1ccc(-c2ccc3c(cnn3-c3ccc(F)cc3)c2)c(C(F)(F)F)c1 | 12 µM (active) | 16.4 µM (active) | 20.6 µM (active) |
| CCn1c2ccccc2c2cc(Nc3ccnc(NCCCN4CCOCC4)n3)ccc21 | inactive | 2.31 µM (active) | 2.59 µM (active) |
| CCCc1cc2c(N3CCN(C4=NCC(C)(C)S4)CC3)ncnc2s1 | inactive | 8.2 µM (active) | 5.8 µM (active) |
| CC[C@H]1OC(=O)C[C@@H](O)[C@H](C)[C@@H](O[C@@H]2O[C@H](C)[C@@H](O)[C@H](N(C)C)[C@H]2O)[C@@H](CCN2C[C@H](C)C[C@H](C)C2)C[C@@H](C)C(=O)/C=C/C(C)=C/[C@@H]1CO[C@@H]1O[C@H](C)[C@@H](O)[C@@H](OC)[C@H]1OC | inactive | inactive | inactive |

Reference: PubChem BioAssay (NCATS)
